Data: PubChem BioAssay (NCI)
“And” between values parts separate entries of the source, which are not always exact repeats. Equal entries are not always repeated. Compounds without any hit were thinned out: in the full panel of roughly 79,000, 15% have a hit. Unmarked numbers belong to inactive results. The source made the active and inactive calls. Cut-off read from the data, not from the text of the source: active = growth inhibition above about 70%; inactive = the rest.

Assay: NCI Yeast Anticancer Drug Screen. Data for the sgs1 mgt1 strain (AID 161);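 note: 0% = growth of cultures given vehicle only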
Conditions: S. cerevisiae sgs1 mgt1 strain, at 50.0 µM, stronger effect = higher value
Outline: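 Growth of a repair-deficient yeast mutant was monitored after compound treatment and expressed as inhibition relative to vehicle-treated cultures.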
In the case of CCC[CH2][Sn]([CH2]CCC)([CH2]CCC)[O]C(=O)C(OC(C)=O)c1ccccc1 (stereo not given), the growth inhibition was 91.5% (active). COc1ccc2c(c1)C(OC)C1c3c(cc4c(c3-2)OCO4)CCN1C (stereo not given) gave a growth inhibition of -8.75%. In the case of OCCN1CCNCC1, the growth inhibition was 4.95% and -17.8%. In the case of COC(=O)C(Cc1ccccc1)NC(=O)C(CNC(=O)OCc1ccccc1)C(=O)OCc1ccccc1 (stereo not given), the growth inhibition was -1.9% and -8.85%. With Cn1c(=O)c2[nH]cnc2n(C)c1=O the growth inhibition was -35.5% and -20.8%. In the case of CCSC(SCC)C(OC(C)=O)C(OC(C)=O)C(COC(C)=O)OC(C)=O (stereo not given), the growth inhibition was 8.1% and 4.4%. CC1=CC(=O)C=CC1(C)C(Cl)(Cl)Cl (stereo not given) showed a growth inhibition of -11.6%. For CCOC(=O)c1ccc(N=[N+]([O-])c2ccc(C(=O)OCC)cc2)cc1, the growth inhibition was 2.8% and -7.65%. With Nc1c(O)nc[nH]c1=O the growth inhibition was -9% and -8.55%. For C=C1C(=O)C2=CC1CCC(=O)C1(C)CCC(OC(C)=O)C(C)(C)C1CC2O (stereo not given), the growth inhibition was 78.7% (active). In the case of NCCCNCCSSC/C=C\CSSCCNCCCN, the growth inhibition was 1.8% and -15.3%. In the case of CN(C)N=Nc1ccc(C(=O)O)cc1, the growth inhibition was 28.6% and 20.9%. In the case of C1=NCCCN1, the growth inhibition was 13.3% and 20.6%. In the case of CCOc1ccc(C(CN2CCOCC2)C(C)=O)cc1OC (stereo not given), the growth inhibition was 74.7% (active). For COC1OC(COC(C)=O)C(OC(C)=O)C(OC(C)=O)C1NC(=O)N(CCCl)N=O (stereo not given), the growth inhibition was -1.2% and -13.6%. In the case of OCCCc1ccncc1, the growth inhibition was 2.9% and 4.75%. In the case of CC(C)c1ccc(C(=O)O)cc1, the growth inhibition was 9.55% and 13.2%. In the case of C[N+](C)(C)CCO, the growth inhibition was -5.85% and -6.65%. For CC(=O)OCC1OC(n2c(N)c(C#N)c(C)c(C#N)c2=S)C(OC(C)=O)C(OC(C)=O)C1OC(C)=O (stereo not given), the growth inhibition was -7.1% and -10.7%. COc1cc(/C=C2\SC(=S)N(/C=C/c3nc4ccccc4[nH]c3=O)C2=O)cc(OC)c1OC showed a growth inhibition of 63.1%. In the case of O=[N+]([O-])c1ccc(C2N(Cc3ccc(Cl)cc3)CCN2Cc2ccc(Cl)cc2)cc1, the growth inhibition was 85.8% (active). With O=C(CC(=O)c1ccc(Cl)cc1)Cc1ccc2ccccc2n1 the growth inhibition was 37.2% and 33.5%. For O=C(O)C1=C/C(=C(/c2ccccc2)c2cc(C(=O)O)c(O)c3ccccc23)c2ccccc2C1=O, the growth inhibition was -21.2% and -34.4%. In the case of O=C(O)c1cc([N+](=O)[O-])ccc1Nc1ccccc1, the growth inhibition was -7.05% and -3.35%. With O=[N+]([O-])/C(=C/c1ccccc1)c1ccccc1 the growth inhibition was 99.7% (active). With Nc1ccc(CCc2ccc(N)cc2)cc1 the growth inhibition was -34.4% and -18.4%. With CC(O)c1nc2c([nH]1)c(=O)n(C)c(=O)n2C (stereo not given) the growth inhibition was -5.6% and -2%. For c1ccc(-c2cc3cc4ccccc4cn3c2)cc1, the growth inhibition was 88.8% (active). With C[N+](C)(C)c1ncnc2c1ncn2C1CC(O)C(CO)O1 (stereo not given) the growth inhibition was 15.7% and -2.85%. In the case of O=C(OC(=C(c1ccccc1)c1ccccc1)c1ccccc1)c1ccccc1, the growth inhibition was -4.45% and 15.2%. With COc1cc(C)c2c(ccc3ccccc32)n1 the growth inhibition was 16.5% and 11.2%.

Assay: NCI Yeast Anticancer Drug Screen. Data for the cln2 rad14 strain (AID 165);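 note: 0% = growth equal to vehicle treated cultures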
Conditions: S. cerevisiae cln2 rad14 strain, at 5.0 µM (retest, dose inferred, filed as 0.5), stronger effect = higher value
Outline: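 Readout is yeast growth inhibition versus vehicle-treated controls, using a strain with cln2 and rad14 alterations exposed to compound.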
In the case of CC(C)(C)S(=O)(=O)O.[Ag], the growth inhibition was 99% (active). With COc1ccc2c(c1)C(OC)C1c3c(cc4c(c3-2)OCO4)CCN1C (stereo not given) the growth inhibition was 22%. Work on Cc1nc([N+](=O)[O-])c(Sc2nncc(-c3ccccc3)n2)n1C yielded a growth inhibition of -5%. CC1=CC(=O)C=CC1(C)C(Cl)(Cl)Cl (stereo not given) showed a growth inhibition of -44%. C=C1C(=O)C2=CC1CCC(=O)C1(C)CCC(OC(C)=O)C(C)(C)C1CC2O (stereo not given) showed a growth inhibition of 16%. Work on CCOc1ccc(C(CN2CCOCC2)C(C)=O)cc1OC (stereo not given) yielded a growth inhibition of 0%. COc1cc(/C=C2\SC(=S)N(/C=C/c3nc4ccccc4[nH]c3=O)C2=O)cc(OC)c1OC gave a growth inhibition of -29%. With O=[N+]([O-])/C(=C/c1ccccc1)c1ccccc1 the growth inhibition was 99% (active). Compound c1ccc(-c2cc3cc4ccccc4cn3c2)cc1 has a growth inhibition of 35%. Work on O=[N+]([O-])c1ccc2nc3ccccc3[n+]([O-])c2c1 yielded a growth inhibition of -1%. With O=C(CBr)C(Br)C(Br)c1ccccc1 (stereo not given) the growth inhibition was 99% (active). For Nc1cccc2c1-c1ccccc1C2=O, the growth inhibition was -1%.

Same assay, conditions: S. cerevisiae cln2 rad14 strain, at 50.0 µM (retest, dose inferred, filed as 5.0), stronger effect = higher value
With CC(C)(C)S(=O)(=O)O.[Ag] the growth inhibition was 99% (active). Work on COc1ccc2c(c1)C(OC)C1c3c(cc4c(c3-2)OCO4)CCN1C (stereo not given) yielded a growth inhibition of 28%. Work on Cc1nc([N+](=O)[O-])c(Sc2nncc(-c3ccccc3)n2)n1C yielded a growth inhibition of 9%. Compound CC1=CC(=O)C=CC1(C)C(Cl)(Cl)Cl (stereo not given) has a growth inhibition of -10%. Compound C=C1C(=O)C2=CC1CCC(=O)C1(C)CCC(OC(C)=O)C(C)(C)C1CC2O (stereo not given) has a growth inhibition of 40%. Work on CCOc1ccc(C(CN2CCOCC2)C(C)=O)cc1OC (stereo not given) yielded a growth inhibition of 28%. In the case of COc1cc(/C=C2\SC(=S)N(/C=C/c3nc4ccccc4[nH]c3=O)C2=O)cc(OC)c1OC, the growth inhibition was 58%. With O=[N+]([O-])/C(=C/c1ccccc1)c1ccccc1 the growth inhibition was 99% (active). In the case of c1ccc(-c2cc3cc4ccccc4cn3c2)cc1, the growth inhibition was 84% (active). For O=[N+]([O-])c1ccc2nc3ccccc3[n+]([O-])c2c1, the growth inhibition was 99% (active). For O=C(CBr)C(Br)C(Br)c1ccccc1 (stereo not given), the growth inhibition was 99% (active). With Nc1cccc2c1-c1ccccc1C2=O the growth inhibition was -7%.
